Screening results from PubChem BioAssay.
Giardia FBPA inh = blocks Giardia fructose-bisphosphate aldolase activity | Potency, µM (highest dose often 59.6 µM), for the others: at the top dose activity, negative = inhibition, hits mostly inhibitors | AID 2451 | actives 0.71% (n = 290,000) | purified Giardia FBPA; note: potency is the fitted concentration of half-maximal effect; % is set by controls: 0 for no effect and ±100 for the full control effect; nearly all actives have a fitted effect of over 55% in size
Target sequence (A8B2U2 whole entry, looked up): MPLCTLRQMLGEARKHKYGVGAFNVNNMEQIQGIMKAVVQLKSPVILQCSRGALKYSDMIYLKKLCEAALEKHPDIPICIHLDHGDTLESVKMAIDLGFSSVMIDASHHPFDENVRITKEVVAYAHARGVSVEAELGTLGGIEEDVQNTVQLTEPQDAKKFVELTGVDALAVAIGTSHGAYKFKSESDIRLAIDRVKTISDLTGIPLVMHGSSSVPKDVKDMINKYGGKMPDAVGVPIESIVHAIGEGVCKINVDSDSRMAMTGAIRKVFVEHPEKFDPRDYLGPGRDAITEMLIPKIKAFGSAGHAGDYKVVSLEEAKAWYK
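Giardia FBPA (40 nM reagent) was preincubated 10 min at RT with compound (up to 57.5 uM final), then substrate plus GAPDH/TPI/NAD/arsenate coupling system with diaphorase/resazurin was added; resorufin fluorescence (525/598 nm) was read after 20 min.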
Cycloheximide cs = affects cycloheximide protein synthesis inhibition readout, counter-screen. actives 12% (n = 300,000). cell reporter, cycloheximide protein synthesis inhibition counterscreen. max response, %; in the data active = max response mostly above about 13%, no sharp cut-off; inactive = mostly below about 14%; note: read at 38.3 µM for the half of the compounds with a filed dose; 0% is about no effect
Tb PYK inh = inhibitors of Trypanosoma brucei pyruvate kinase; Q57TT1; TbPYK enzyme, Kinase-Glo Plus ATP luminescence, 45 min; Potency, µM (doses to about 76.8 µM), inactives show top-dose activity, negative = inhibition, actives largely listed as inhibitors; actives 0.12% (n = 410,000); AID 624173; note: potency is the fitted concentration of half-maximal effect; % is set by controls: 0 for no effect and ±100 for the full control effect; nearly all actives have a fitted effect of over 50% in size
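Assay buffer: 50 mM TEA pH 7.2, 100 mM KCl, 10 mM MgCl2, 0.05% BSA, 0.01% Tween-20. Pyruvate kinase from T. brucei plus substrate met compound, then ADP (130 uM final). Luminescence was read post 45 min RT.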
LmPK inhibitor = inhibitors of Leishmania mexicana pyruvate kinase. Q27686. purified LmPK, Kinase-Glo ATP luminescence, 1 h. Potency, µM (series often up to 57.5 µM), for the others: at the highest dose activity change, negative = inhibition, hits mostly inhibitors. actives 0.37% (n = 290,000); note: potency is the fitted concentration of half-maximal effect; % is set by controls: 0 for no effect and ±100 for the full control effect
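Screened at intermediate enzyme activity to detect both inhibitors and activators: LmPK at 0.1 nM, with a 0.5 nM enzyme column as activation reference. PEP 0.5 mM, ADP 0.1 mM; ATP detected by luminescence after 1 h.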
Sm TGR block = inhibitors of Schistosoma mansoni thioredoxin glutathione reductase | purified TGR, DTNB reduction, TNB absorbance 405 nm | Potency, µM (doses to about 114 µM), without a hit: at the highest dose activity change, negative = inhibition, usual class: inhibitors | actives 3% (n = 360,000) | AID 485364; note: potency is the fitted concentration of half-maximal effect; % is set by controls: 0 for no effect and ±100 for the full control effect; nearly all actives have a fitted effect of over 60% in size
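TGR 20 nM + NADPH 100 uM (dispensed conc.), cpd preinc 15 min RT; start with NADPH (500 uM addition) then DTNB (15 mM addition). Kinetic TNB absorbance, 405 nm filter. Four-parameter Hill fit across titration.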
Shiga toxin inh = Shiga toxin inhibition. inhibition, % at 38.7 µM. actives 9.2% (n = 290,000). Vero cells, Shiga toxin protein synthesis inhibition reporter; in the data active = inhibition mostly above about 28%, no sharp cut-off; inactive = mostly below about 43%; note: 0% is about no effect
The depositor's hits bear a star; ? = inconclusive; · = no result given; [ ] = another dose, or the depositor's remark. This excerpt belongs to a sample that is enriched for hits. Unless noted, calls come from the whole dose curve; as a rule, active = well fitted curve in the direction sought with a large enough effect; inconclusive = small, poorly fitted or top-dose-only effect, or another doubt; inactive = no such curve, though single readings can be large; an effect the other way counts as inactive or inconclusive.

SMILES	Giardia FBPA inh	Cycloheximide cs	Tb PYK inh	LmPK inhibitor	Sm TGR block	Shiga toxin inh
O=C(Nc1nnc(S(=O)(=O)N2CCCc3ccccc32)s1)c1ccccc1Cl	·	·	-3%	·	-5%	·
Cc1ccc(NC(=O)CSc2ccccc2NC(=O)c2ccccc2)cc1Cl	0%	34*	17%	1%	-7%	18
NCC[C@H](O)C(=O)N[C@H]1C[C@@H](N)[C@@H](O[C@H]2O[C@@H](CN)[C@@H](O)[C@@H](O)[C@@H]2O)[C@@H](O)[C@@H]1O[C@H]1O[C@@H](CO)[C@@H](O)[C@@H](N)[C@@H]1O	1%[21.7 µM]	·	·	·	·	·
Cc1ccc(F)c(C2C3C=CCC(c4ccccc4)C3C(=O)N2Cc2ccccc2)c1 (stereo not given)	-2%	9	·	·	·	-3
C[n+]1c(/C=C/c2ccc3c(c2)OCO3)ccc2ccccc21	-17%	51*	-19%	5%	4%	95*
CCOc1ccc(NCC(=O)c2ccc(C)cc2)cc1	-11%	16*	4%	4%	-2%	63*
Cn1c(=O)[nH]c(=O)c2c1nc(N1CCCCC1)n2CCSc1nc2ccccc2o1	-12%	-1	0%	5%	-13%	-12
Clc1cccc(Cl)c1CSc1nnc(/C=C/c2ccccc2)o1	-1%	5	2%	0%	5%	76
Cc1noc(C)c1-c1ccc(C(=O)NCc2cccs2)c2occc12	·	·	2%	·	·	·
CCCCC(=O)N/N=C/c1ccc(-c2ccc([N+](=O)[O-])cc2)o1	0%	14	6%	5%	1%	25*
CCc1nc2c(OCc3c(C)noc3C)cccn2c1N(C)C(=O)C(C)C	·	·	5%	·	·	·
O=S(=O)(c1ccccc1)c1nc(-c2ccc(F)cc2)oc1N1CCCCCC1	·	·	-3%	·	-2%	·
N/C(=N\OC(=O)COc1ccc(Cl)cc1Cl)c1cccnc1	-2%	54*	0%	-3%	6%	78*
S=C(Nc1ccc2nccnc2c1)N1CCCC1	?	28*	1%	-6%	-17%[57.1 µM]	53
COc1ccc(-n2nc(C(=O)NCC(=O)N3CCC(C)CC3)c3ccccc3c2=O)c(OC)c1	10%	16*	0%	1%	8%	40
OC[C@@H](O)C(O)[C@H](O)[C@H](O)CO (stereo not given in full)	-6%	-8	·	·	·	-3
COc1ccc(OC)c(Cc2nnc(CCC(=O)N3CCN(C4CCCC4)CC3)o2)c1	-7%	40*	1%	1%	-24%	99*
CC(=O)c1ccc(OCc2cc(C(=O)N3CC[C@@H]4CCCC[C@H]4C3)no2)cc1	-6%	75*	5%	-1%	13µM*	104*
Nc1cccc(Oc2ccc3c(c2)C(=O)N(CC2CCCO2)C3=O)c1 (stereo not given)	4%	35*	0%	3%	9%	82*
Cc1ccc(OCC(=O)O/N=C(\N)c2cccnc2)cc1	-1%	23*	4%	4%	6%	68*
NNC(=O)c1cc2cc3ccccc3nc2s1	-9%	45*	2%	-13%	?	67
CC(C)(C)C(=O)CN1CCN(S(=O)(=O)c2ccc(F)cc2)CC1	2%	-1	-5%	3%	?	15
O=C1CN(c2ccccc2)C(=S)N1c1ccccc1	4%	-1	3%	0%	0%	-3
COc1ccc(-c2nc3ncccn3c2Br)cc1	-5%	28*	-9%	?	22%	73*
CCCCC/C=C\C=C\C(O)CCCCCCCC(=O)O (stereo not given)	0%	·	·	·	·	·
SMILES	Giardia FBPA inh	Cycloheximide cs	Tb PYK inh	LmPK inhibitor	Sm TGR block	Shiga toxin inh
COc1cc(OC)c(C(=O)O/N=C(\N)c2ccc(C)cc2)cc1OC	-8%	15*	-4%	0%	-6%	11
O=C(C=Cc1ccc2c(c1)OCO2)OCC=Cc1ccc2c(c1)OCO2	·	·	2%	·	·	·
CCOC(=O)/C=C/C(=O)OCC(=O)Nc1cccc(Cl)c1Cl	5%	9	0%	2%	?	2
O=C(Nc1ccc2oc(-c3cccnc3)nc2c1)c1ccc(-c2ccc(Cl)cc2)o1	·	·	4%	·	32µM*	·
COc1cc(NC(=O)C2=C(C)Nc3nnnn3C2c2ccc(SC)cc2)c(OC)cc1Cl (stereo not given)	·	·	2%	·	-17%	·
COc1cc(C(CN)CC(=O)O)ccc1O (stereo not given)	-7%	6	5%	3%	-19%	12
COc1ccc(C(=O)NCCn2cc(SCC(=O)Nc3cccc(C)c3)c3ccccc32)cc1	·	·	-5%	·	-2%	·
COc1ccc(-c2noc(CCC(=O)N3CCN(c4ccc(F)cc4)CC3)n2)cc1	·	·	-4%	·	·	·
CC1C/C(=C/c2ccccn2)C(=O)/C(=C/c2ccccn2)C1 (stereo not given)	-19%	10	3%	0%	16µM*	-9
CC(C)CCn1c(Sc2nc3ccccc3o2)nc2c1c(=O)[nH]c(=O)n2C	-20%	73*	-8%	-4%	1%	69*
COc1ccc(Cl)cc1NC(=O)c1c(NCc2ccc(C)o2)sc2c1CCCCC2	·	·	?	·	3.5µM*	·
CC[C@]1(C(=O)OC)[C@H]2C(=O)N(Cc3ccccc3)C(=O)[C@H]2[C@H]2CN=C(SCC3CC3)N21	·	·	7%	·	·	·
Cc1ccc2c(c1)Cc1c(C(=O)NN3CCCCC3)nn(-c3ccc(Cl)cc3Cl)c1-2	?	22	·	·	·	17
O=C(CSc1ccc(-c2ccco2)nn1)Nc1ccccc1	-15%	16	-22%	1%	7.1µM*	16
COc1ccccc1CN1CCC2(CC1)CCN(C(=O)c1cc(C(F)(F)F)cc(C(F)(F)F)c1)CC2	2%	·	-1%	·	·	·
CC(C)(C)c1ccc(C(=O)Nc2ccc(CN3CCS(=O)(=O)CC3)cc2)cc1	-1%	17*	2%	4%	5%	36
O=C(CCc1nnc(C2(c3ccc(Cl)cc3)CCC2)o1)N1CCCC(O)C1 (stereo not given)	-2%	1	-9%	11%	0%	16
COc1cc(NC(=O)c2ccco2)c(C(=O)O)cc1OC	-1%	14	1%	0%	40µM*	-12
CCSc1nc2sc3c(c2c2[n+]1CC(CBr)O2)CCCC3 (stereo not given)	?	17*	-1%	2%	45µM*	36
Cc1ccc(OC(=O)CCS(=O)(=O)c2ccc(C)cc2)cc1	5%	-4	1%	4%	-2%	2
COc1ccc(C(=O)c2cnc(C(C)C)n2C)cc1	0%	16*	3%	3%	3%	82*
Cc1oc(-c2ccc(C(=O)NCc3ccccc3Cl)cc2)nc1CN1CCc2ccccc21	·	·	0%	·	-1%	·
NC(=O)c1ccccc1-c1noc(-c2ccccc2F)n1	·	·	·	·	-1%	·
CCn1cc(Br)c(C(=O)Nc2ccccc2C(=O)OC)n1	0%	0	1%	-1%	32%	-2
CC1(C)CC(=O)C(C=NCCN2CCN(C(=O)Cc3ccc(Cl)cc3)CC2)=C(O)C1	-2%	-1	-5%	-3%	?	-2
